Data on 34 molecules can be found in PubChem BioAssay (NCATS).

Several values for one entry are separate records, joined by “and”; a condition that tells them apart may be missing. Identical values can stand only once. Inconclusive results are not listed. The source holds several records for some structures; these can differ, active in one and inactive in another. Activity calls are given as the source filed them. Unless noted, the call rests on the fitted dose curve; in most records, active means well fitted curve in the direction sought with a large enough effect; inconclusive means small, poorly fitted or top-dose-only effect, or another doubt; inactive means no such curve, though single readings can be large; an effect the other way counts as inactive or inconclusive.

The nature of assay [1]: Primary qHTS for inhibitors of nuclear receptor binding SET domain protein 2 (NSD2) in an isogenic RCH-ACV NSD2 p.E1099K mutant (9B) (AID 1645876; further: nearly all actives have a fitted effect of over 70% in size; further: potency means the concentration at half of the fitted maximal effect). (Quantitative high-throughput screening tests each substance at several concentrations.)
A short description of assay [2]: Primary qHTS for inhibitors of nuclear receptor binding SET domain protein 2 (NSD2) in an RCH-ACV wild type WT cells (2C) (AID 1645877). Further: nearly all actives have a fitted effect of over 70% in size. Further: potency means the concentration at half of the fitted maximal effect.
In assay [3] the target is Rap guanine nucleotide exchange factor 3 (Homo sapiens) (UniProt O95398). Description: Confirmatory qHTS for antagonist of cAMP-regulated guanine nucleotide exchange factor 3 (EPAC1) (AID 1645880).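 Further: plate controls were DMSO only for no effect and full effect of the ATA control for full effect; nearly all actives have a fitted effect of over 55% in size.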 Summed up:
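Released BODIPY-GDP fluoresces less than Rap1-bound BODIPY-GDP; the signal is followed at 480/540 nm at 5-min intervals over 30 min, after 5 min at room temperature. Reactions contain 100 nM EPAC1, 250 nM RAP1B-BODIPY-GDP and 50 uM GDP; results are normalized to ATA and DMSO.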

For assay [4] the target is unchanged. Description: Confirmatory qHTS for agonist of cAMP-regulated guanine nucleotide exchange factor 3 (EPAC1) (AID 1645881).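 Further: EPAC1 catalysed release of BODIPY-GDP from Rap1B seen as fluorescence loss; 100% = effect of cAMP agonist control; nearly all actives have a fitted effect of over 75% in size.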
Assay [5] has as its target Rap guanine nucleotide exchange factor 4 (Homo sapiens) (UniProt Q8WZA2). Briefly: Confirmatory qHTS for antagonist of cAMP-regulated guanine nucleotide exchange factor 4 (EPAC2) (AID 1645885). Further: on the % scale 0 is the no-effect control and ±100 the full control effect; nearly all actives have a fitted effect of over 25% in size.
Assay [6] has the same target. Description: Confirmatory qHTS for agonist of cAMP-regulated guanine nucleotide exchange factor 4 (EPAC2) (AID 1645884).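 Further: nucleotide exchange releases bodipy-GDP from Rap1 and this lowers its fluorescence; on the % scale 0 is the no-effect control and ±100 the full control effect; nearly all actives have a fitted effect of over 65% in size.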
The target in assay [7] is Rap guanine nucleotide exchange factor 3 (Homo sapiens) (UniProt O95398). Description: Counterscreen qHTS for antagonist of cAMP-regulated guanine nucleotide exchange factor 3 (EPAC1) (AID 1645888). Further: % of control where 0% means no effect. Put shortly:
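Measured: fluorescence of BODIPY-GDP bound to Rap1B, which falls as exchange proceeds. Conditions include 50 uM competing GDP, 5 and 30 min reads, and a later cAMP challenge for antagonist detection.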
In general terms: The purpose of a counterscreen is to sort out artefacts and off-target activity.

Assay [8] concerns the target Catechol O-methyltransferase (Homo sapiens) (UniProt P21964). Briefly: Confirmatory Screen for Target Class Profiling of Small Molecule Inhibitors of Methyltransferases (AID 1745852; calls by dose curve; on activity change, negative = inhibition: on the % scale 0 is the no-effect control and ±100 the full control effect). Conditions: MTase-Glo luminescence, SAH detection, recombinant enzyme; measured here: COMT max response; stronger effect = lower value.
Assay [9] has as its target Guanidinoacetate N-methyltransferase (Homo sapiens) (UniProt Q14353). The description is as above. Conditions: MTase-Glo luminescence, SAH detection, recombinant enzyme; activity change, negative = inhibition: at 57.3 µM (top of the series).

Rap guanine nucleotide exchange factor 3 (Homo sapiens), sequence (O95398 whole entry, looked up): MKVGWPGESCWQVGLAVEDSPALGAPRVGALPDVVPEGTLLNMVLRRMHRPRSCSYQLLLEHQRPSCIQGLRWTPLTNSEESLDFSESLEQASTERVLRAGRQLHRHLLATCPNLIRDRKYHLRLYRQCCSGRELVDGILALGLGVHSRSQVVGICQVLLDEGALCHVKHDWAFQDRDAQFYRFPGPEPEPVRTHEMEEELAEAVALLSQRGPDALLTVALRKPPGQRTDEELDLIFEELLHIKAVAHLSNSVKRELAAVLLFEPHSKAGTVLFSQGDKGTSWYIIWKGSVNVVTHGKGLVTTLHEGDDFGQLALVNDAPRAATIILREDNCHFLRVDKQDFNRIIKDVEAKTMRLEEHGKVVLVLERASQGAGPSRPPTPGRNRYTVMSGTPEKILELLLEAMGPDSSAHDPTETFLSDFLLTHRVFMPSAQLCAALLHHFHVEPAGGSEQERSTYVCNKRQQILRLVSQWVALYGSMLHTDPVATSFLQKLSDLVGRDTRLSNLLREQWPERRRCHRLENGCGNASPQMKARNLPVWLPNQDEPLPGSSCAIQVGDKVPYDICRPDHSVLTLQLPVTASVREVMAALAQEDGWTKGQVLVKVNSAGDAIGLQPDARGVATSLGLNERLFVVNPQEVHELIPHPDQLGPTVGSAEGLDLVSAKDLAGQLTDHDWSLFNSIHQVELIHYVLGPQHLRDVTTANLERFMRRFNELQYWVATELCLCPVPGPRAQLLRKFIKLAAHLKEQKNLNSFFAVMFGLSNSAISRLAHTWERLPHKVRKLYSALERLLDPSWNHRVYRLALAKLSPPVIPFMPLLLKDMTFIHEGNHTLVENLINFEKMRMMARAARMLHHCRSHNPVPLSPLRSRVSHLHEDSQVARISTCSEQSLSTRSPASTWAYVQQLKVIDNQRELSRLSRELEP
Rap guanine nucleotide exchange factor 4 (Homo sapiens), sequence (Q8WZA2 whole entry, looked up): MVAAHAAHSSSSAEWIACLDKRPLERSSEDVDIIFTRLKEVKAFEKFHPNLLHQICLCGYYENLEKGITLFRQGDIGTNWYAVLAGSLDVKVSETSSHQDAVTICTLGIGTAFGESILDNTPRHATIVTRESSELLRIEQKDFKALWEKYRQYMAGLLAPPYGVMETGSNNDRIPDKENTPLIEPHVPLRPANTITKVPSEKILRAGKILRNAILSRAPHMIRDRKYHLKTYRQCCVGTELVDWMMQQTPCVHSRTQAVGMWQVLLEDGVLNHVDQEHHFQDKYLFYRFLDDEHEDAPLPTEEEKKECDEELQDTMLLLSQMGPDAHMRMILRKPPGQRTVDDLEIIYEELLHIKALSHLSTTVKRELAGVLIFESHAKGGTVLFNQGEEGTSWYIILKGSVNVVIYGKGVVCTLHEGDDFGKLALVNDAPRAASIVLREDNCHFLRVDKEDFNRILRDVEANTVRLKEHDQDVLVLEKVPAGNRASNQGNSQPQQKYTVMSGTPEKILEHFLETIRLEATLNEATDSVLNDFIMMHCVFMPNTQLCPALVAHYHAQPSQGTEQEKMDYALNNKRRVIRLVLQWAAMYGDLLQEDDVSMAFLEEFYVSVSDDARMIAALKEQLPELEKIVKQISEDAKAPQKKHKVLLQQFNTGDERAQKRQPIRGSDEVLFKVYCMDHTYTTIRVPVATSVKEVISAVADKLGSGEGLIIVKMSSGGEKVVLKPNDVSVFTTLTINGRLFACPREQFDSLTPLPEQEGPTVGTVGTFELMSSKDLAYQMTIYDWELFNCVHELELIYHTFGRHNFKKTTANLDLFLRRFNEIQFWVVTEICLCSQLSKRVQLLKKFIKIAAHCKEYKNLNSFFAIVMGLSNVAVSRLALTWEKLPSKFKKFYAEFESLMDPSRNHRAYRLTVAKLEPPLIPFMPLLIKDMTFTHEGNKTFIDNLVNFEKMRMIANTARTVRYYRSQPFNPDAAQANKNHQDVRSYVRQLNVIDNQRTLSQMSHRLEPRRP
Catechol O-methyltransferase (Homo sapiens), sequence (P21964 whole entry, looked up): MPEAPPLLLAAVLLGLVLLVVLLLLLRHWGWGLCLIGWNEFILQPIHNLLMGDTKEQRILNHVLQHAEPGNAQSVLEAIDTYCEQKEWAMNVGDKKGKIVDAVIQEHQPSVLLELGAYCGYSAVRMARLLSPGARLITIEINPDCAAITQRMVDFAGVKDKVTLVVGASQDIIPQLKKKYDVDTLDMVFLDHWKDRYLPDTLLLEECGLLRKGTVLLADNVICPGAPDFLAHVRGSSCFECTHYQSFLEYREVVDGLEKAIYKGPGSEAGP

As to `Fc1cc(Br)ccc1CBr`, the Potency entry in assay [1] and in assay [2] was “inactive” in each case.
On to `CC(N[C@H]1C[C@H]1c1ccccc1)c1ccc2c(c1)OCCO2` (some centres undefined), for which the Potency entry in assay [1] and in assay [2] was “inactive” in each case.
Turning to `CO/C=C(/C(=O)OC)c1ccccc1Oc1cc(Oc2ccccc2C#N)ncn1`, the Potency in assay [1] and in assay [2] was 24.3 µM (active) in each case.
As for `c1cc2ccc3cccc4ccc(c1)c2c34`, the Potency entry in assay [1] and in [2] was “inactive” throughout.
For `CC(C)NCC(O)c1ccc([N+](=O)[O-])cc1` (centres undefined), the Potency result in assay [1] and in assay [2] was “inactive” in each case.
In the case of `O=c1cccc2n1CC1CNC[C@H]2C1`, the Potency result in assay [1] and in assay [2] was “inactive” throughout.
For `CC(C)(C)c1cc(C=C(C#N)C#N)cc(Br)c1O`, the Potency entry in assay [1] was “inactive”. For the same molecule, the Potency in [2] was 16.4 µM (active) and inactive.
Turning to `O=C(O)CNC(=O)c1c(O)c2ccccc2n(Cc2ccccc2)c1=O`, the Potency result in assay [1] and in assay [2] was “inactive” each time.
With `Nc1ccc(Cl)cc1`, the Potency result in assay [1] and in [2] was “inactive” each time.
Consider `CCNC(=O)C[C@@H]1N=C(c2ccc(Cl)cc2)c2cc(OC)ccc2-n2c(C)nnc21`, for which the Potency in assay [1] was 459 nM (active) and 590 nM (active); in assay [2], 459 nM (active) and 833 nM (active).
Regarding `CCOCCOC(C)=O`, the Potency entry in assay [1] and in [2] was “inactive” each time.
Regarding `C[C@]12CC[C@H]3[C@@H](CCC4=CC(=O)CC[C@@]43C)[C@H]1CC[C@H]2OC(=O)CCC1CCCC1`, the Potency result in assay [1] and in assay [2] was “inactive” in each case.
With `O=C1C(I)=CC(=C(c2cc(I)c(O)c(I)c2)c2ccccc2C(=O)O)C=C1I`, the Potency result in [1] and in assay [2] was “inactive” throughout.
For `NC1=NC(=O)N2CC12` (centres undefined), the Potency entry in [1] and in assay [2] was “inactive” in each case.
With `CC(=O)[O][Hg][c]1ccccc1`, the figures for the Potency in assay [1] and in assay [2] were 0.596 µM (active) and 0.531 µM (active), respectively.
In the same order, the values of `O=C(Oc1ccc([N+](=O)[O-])cc1)N1CCC(C(O)(c2ccc3c(c2)OCO3)c2ccc3c(c2)OCO3)CC1` are “inactive” and “inactive”.
The corresponding values for `COc1nn(CSP(=S)(OC)OC)c(=O)s1` are 9.69 µM (active) and 13.7 µM (active).
The corresponding values for `Oc1ccc2c3c1O[C@H]1[C@@H](O)C=C[C@H]4[C@@H](C2)NCC[C@@]341` are 28.1 µM (active) and 39.7 µM (active).
As to `COC(=O)[C@@H](N)CCCN=C(N)N[N+](=O)[O-]`, the Potency result in assay [1] and in [2] was “inactive” throughout.
Take `O=C(NCC1CCOCC1)c1cnc(Nc2ccc(Cl)cc2Cl)nc1C(F)(F)F`: the Potency result in assay [1] and in assay [2] was “inactive” in each case.
As to `O=c1[nH]c2ccc(Cl)cc2c(N[C@@H]2CN3CCC2CC3)c1-c1nc2ccccc2[nH]1`, the Potency was 64.9 nM (active) and 83.3 nM (active) in [1]; 51.5 nM (active) and 83.3 nM (active) in assay [2].
On to `C[C@]12CC[C@@H]3[C@@H](CCC4=CC(=O)CC[C@@H]43)[C@@H]1CC[C@@H]2OC(=O)CCc1ccccc1`, for which the Potency result in [1] and in [2] was “inactive” each time.
`COC[C@H]1OC(=O)c2coc3c2[C@@]1(C)C1=C(C3=O)[C@@H]2CC[C@H](O)[C@@]2(C)C[C@@H]1OC(C)=O`: the Potency in assay [1] and in assay [2] was 0.58 µM (active) in each case.
Consider `N=c1c2c(-c3ccccc3)c(-c3ccccc3)n(Cc3ccccc3)c2ncn1C1CCC(O)CC1` (centres undefined), for which the Potency in assay [1] is 0.59 µM (active); in assay [2] it was 0.263 µM (active).
On to `CCCN1CCO[C@@H]2c3cc(O)ccc3OC[C@H]21`, for which the Potency result in assay [1] and in [2] was “inactive” throughout.
As for `CC[C@@]1(O)C(=O)OCc2c1cc1n(c2=O)Cc2cc3ccccc3nc2-1`, the Potency in [1] is 0.0148 µM (active); in assay [2] it was 0.0132 µM (active).
The corresponding values for `O=C(O)COc1nc(Cl)c(Cl)cc1Cl` are “inactive” and “inactive”.
For `O=C(O)c1cc(Oc2ccc(C(F)(F)F)cc2Cl)ccc1[N+](=O)[O-]`, the Potency entry in assay [2] was “inactive”.
With `Cc1nc(-c2ccc(-c3ccc(C(=O)N4CCc5cc6c(cc54)C4(CCN(C)CC4)CO6)cc3)c(C)c2)no1`, the outcome in assay [3] and in assay [4] was “inactive” each time. Moreover, in [5], the Potency entry was “inactive”.
Take `c1ccc(CCCN2CCN(CCOC(c3ccccc3)c3ccccc3)CC2)cc1`: the outcome in [4], in assay [6] and in assay [7] was “inactive” throughout. Moreover, the Potency result in assay [5] is “inactive”.
Consider `COc1ccc(C(=O)c2c(C)n(CCN3CCOCC3)c3cc(I)ccc23)cc1`, for which the figures for the Potency in assay [1] and in assay [2] were 18.6 µM (active) and 14.8 µM (active), respectively.
On to `CC(C)NC(C)Cc1ccc(I)cc1` (centres undefined), for which the activity in assay [8] is 0.93%. Besides, in [9], the activity change, negative = inhibition is 2.72%.
With `O=[N+]([O-])c1c2ccccc2cc2ccccc12`, in [2], the Potency entry is “inactive”.
Regarding `CCOP(=O)(OCC)C(C)NC(=O)N(CCCl)N=O` (centres undefined), the Potency entry in assay [1] and in assay [2] was “inactive” each time.
